Most compounds without a hit are left out; they make up all but 2.9% or so of the library.
PLC-gamma1 inh – PLC-gamma1 (human) inhibition, primary screen; P19174; purified PLC-gamma1, fluorogenic substrate, fluorescence; inhibition, % at 12.2 µM; 0.84% of 370,000 active; in the data active = inhibition above about 9.5%
ADAM17 inh – inhibits human ADAM17; recombinant ADAM17, EDANS/DABCYL FRET peptide cleavage; P78536; 0.83% of 370,000 active; inhibition, % at 6.95 µM;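 active = inhibition above the mean of compounds lying between control limits plus 3 SD, set per campaign, cut at about 8.5% in these data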;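 note: 0% = DMSO-only wells as the low control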
KLK7 zymogen act – activates the human kallikrein-7 zymogen; P49862; AID 652039; activation, % at 7 µM; purified proKLK7, EDANS-DABCYL substrate fluorescence; 100% is mature enzyme control, 0% vehicle; 0.9% of 370,000 active;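 active = activation above the mean of all tested compounds plus 3 SD, computed per campaign excluding outliers beyond control limits, cut at about 13% in these data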
ADAM10 inh – ADAM10 inhibition, QFRET primary screen; 0.62% of 370,000 active; O14672; recombinant ADAM10, EDANS/DABCYL FRET peptide cleavage, 3 h; inhibition, % at 7 µM;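 active = inhibition above a per-campaign cutoff equal to the mean of compounds falling between control-based bounds plus 3 SD, cut at about 20% in these data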;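 note: 0% = DMSO wells while the 100% control is not disclosed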
Target sequence (O14672 214-748 limits assumed): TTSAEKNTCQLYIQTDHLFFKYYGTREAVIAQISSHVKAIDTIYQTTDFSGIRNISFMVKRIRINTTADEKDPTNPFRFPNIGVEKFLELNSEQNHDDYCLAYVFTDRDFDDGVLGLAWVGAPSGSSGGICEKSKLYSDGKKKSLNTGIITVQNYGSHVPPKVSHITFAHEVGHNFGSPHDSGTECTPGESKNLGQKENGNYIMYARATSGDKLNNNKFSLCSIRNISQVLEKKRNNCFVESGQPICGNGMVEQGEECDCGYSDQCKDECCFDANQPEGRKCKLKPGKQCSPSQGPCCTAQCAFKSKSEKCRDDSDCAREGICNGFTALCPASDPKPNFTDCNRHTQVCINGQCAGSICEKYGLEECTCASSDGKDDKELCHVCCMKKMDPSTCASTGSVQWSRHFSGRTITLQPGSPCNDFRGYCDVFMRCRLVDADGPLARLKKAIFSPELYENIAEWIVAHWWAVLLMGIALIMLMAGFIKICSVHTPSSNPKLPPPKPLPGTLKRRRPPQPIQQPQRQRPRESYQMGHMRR
PLCb3 inh – blocks human PLC-beta3 enzyme activity; Q01970; Purified PLC-beta3, fluorogenic substrate, fluorescence; inhibition, % at 12.2 µM; 0.18% of 370,000 active; in the data active = inhibition above about 11%;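 note: 0% = median of compound wells on plate and 100% = full blocker control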
An asterisk follows results filed as active; ! = not active in a repeat.

Results for O=C(Nc1nnc(Cc2ccccc2)s1)Nc1ccccc1F ?
PLC-gamma1 inh: 12*; ADAM17 inh: 2; KLK7 zymogen act: 0; ADAM10 inh: 8; PLCb3 inh: 0

How did Cc1nc2ccc(NC(=O)c3ccc(Cl)s3)cc2s1 do in these assays?
PLC-gamma1 inh: -3; ADAM17 inh: 2; KLK7 zymogen act: 13*; ADAM10 inh: 5; PLCb3 inh: -4

How did Cc1cccc(Cl)c1NC(=O)N(C)c1ccccc1 do in these assays?
PLC-gamma1 inh: 12*; ADAM17 inh: -4; KLK7 zymogen act: 0; ADAM10 inh: -17; PLCb3 inh: 5

Results for COC1=CC(=O)c2c(ccc3ncnc(N)c23)C1=O ?
PLC-gamma1 inh: 13*; ADAM17 inh: -1; KLK7 zymogen act: 2; ADAM10 inh: -6; PLCb3 inh: -4

How did COC(=O)[C@]12C[C@H](CC(=O)N3CCCCC3)C(=O)N(CCC3=CCCCC3)C1=C[C@H](C(C)C)O[C@@H]2C1CC1 do in these assays?
PLC-gamma1 inh: 0; ADAM17 inh: -6; KLK7 zymogen act: 0; ADAM10 inh: 4; PLCb3 inh: 3

How did CC(OC(=O)C1CCN(c2ccc(C(F)(F)F)cn2)CC1)C(=O)Nc1ccc(S(N)(=O)=O)cc1 (stereo not drawn) do in these assays?
PLC-gamma1 inh: -3; ADAM17 inh: -2; KLK7 zymogen act: 0; ADAM10 inh: -7; PLCb3 inh: -17

What do the screens show for `CCN1C[C@@H]2[C@@H]3C(=O)N(Cc4ccccc4)C(=O)[C@@H]3[C@](C)(C1=O)N2C(=O)c1ccccc1`?
PLC-gamma1 inh: 2; ADAM17 inh: -1; KLK7 zymogen act: 0; ADAM10 inh: 3; PLCb3 inh: 11*

What do the screens show for `c1ccc(SCCN2CCN(c3ccccc3)CC2)cc1`?
PLC-gamma1 inh: 10*; ADAM17 inh: 0; KLK7 zymogen act: 0; ADAM10 inh: 18; PLCb3 inh: -4

How did COCC1CCN(C(=O)CCc2nnc(C3(c4ccc(Cl)cc4)CCC3)o2)CC1 do in these assays?
PLC-gamma1 inh: 12*; ADAM17 inh: 3; KLK7 zymogen act: 0; ADAM10 inh: 13; PLCb3 inh: 2

How did COc1cccc(N(C(=O)Cn2nnc(-c3ccc(C)cc3)n2)C(C(=O)NC(C)(C)C)c2c[nH]c3ccccc23)c1 (stereo not drawn) do in these assays?
PLC-gamma1 inh: 5; ADAM17 inh: 12*; KLK7 zymogen act: 1; ADAM10 inh: 23*; PLCb3 inh: 4

How did CC1(C)Cc2c(sc3nc4n(-c5ccccc5)cnn4c(=O)c23)CO1 do in these assays?
PLC-gamma1 inh: 1; ADAM17 inh: 0; KLK7 zymogen act: 0; ADAM10 inh: 6; PLCb3 inh: -2

What do the screens show for `Cc1cc(=O)oc2c(CN(CC(C)C)CC(C)C)c(O)ccc12`?
PLC-gamma1 inh: inactive; ADAM17 inh: inactive; KLK7 zymogen act: 35*; ADAM10 inh: inactive; PLCb3 inh: inactive

Results for O=C(CCCN1C(=O)/C(=C/c2ccccc2Cl)SC1=S)NNC(=O)c1ccc(Cl)cc1Cl ?
PLC-gamma1 inh: 1; ADAM17 inh: 2; KLK7 zymogen act: 0; ADAM10 inh: 21*; PLCb3 inh: -4

What do the screens show for `CC(C)(C)c1ccc(S(=O)(=O)N(CCCN2CCOCC2)Cc2cccs2)cc1`?
PLC-gamma1 inh: 10*!; ADAM17 inh: -1; KLK7 zymogen act: 0; ADAM10 inh: 1; PLCb3 inh: 5

How did COC(=O)c1ccc(-c2sc3nc(N4CCOCC4)c4c(c3c2N)CCCC4)o1 do in these assays?
PLC-gamma1 inh: inactive; ADAM17 inh: -24; KLK7 zymogen act: -6; ADAM10 inh: -61; PLCb3 inh: inactive

What do the screens show for `Cc1ccc(NC(=S)N2CCC(N(C)CC3CCCO3)CC2)cc1C` (stereo not drawn)?
PLC-gamma1 inh: 3; ADAM17 inh: -3; KLK7 zymogen act: 0; ADAM10 inh: -4; PLCb3 inh: -4

What do the screens show for `CCOC(=O)C1Nc2ccc(C(F)(F)F)cc2C2c3ccccc3CC12` (stereo not drawn)?
PLC-gamma1 inh: -3; ADAM17 inh: -2; KLK7 zymogen act: 21*; ADAM10 inh: -1; PLCb3 inh: -2

What do the screens show for `N#Cc1ccccc1Sc1ccccc1C(=O)Nc1ccc(Br)cc1`?
PLC-gamma1 inh: 3; ADAM17 inh: 6; KLK7 zymogen act: 1; ADAM10 inh: 16; PLCb3 inh: 0

What do the screens show for `CSc1nnc(-c2nnc(SC)n2-c2ccccc2)n1-c1ccccc1`?
PLC-gamma1 inh: 5; ADAM17 inh: -1; KLK7 zymogen act: 0; ADAM10 inh: 3; PLCb3 inh: 4

Results for O=C(O)C1Nc2c(O)cc(Cl)c([N+](=O)[O-])c2C2C=CCC12 (stereo not drawn) ?
PLC-gamma1 inh: 31*; ADAM17 inh: 0; KLK7 zymogen act: 0; ADAM10 inh: -8; PLCb3 inh: 7

How did O=C(CSc1nc2ccccc2nc1N1CCCCC1)N1CCN(S(=O)(=O)c2cc(Cl)ccc2Cl)CC1 do in these assays?
PLC-gamma1 inh: -3; ADAM17 inh: -1; KLK7 zymogen act: -18; ADAM10 inh: -4; PLCb3 inh: 0

Results for O=C(COC(=O)c1ccccc1NCCO)NCCC1=CCCCC1 ?
PLC-gamma1 inh: inactive; ADAM17 inh: -447; KLK7 zymogen act: 10; ADAM10 inh: inactive; PLCb3 inh: inactive

How did Fc1ccccc1/C=N/Nc1ncnc2nc[nH]c12 do in these assays?
PLC-gamma1 inh: 9.8*; ADAM17 inh: 3; KLK7 zymogen act: -1; ADAM10 inh: 3; PLCb3 inh: 6

How did Cc1ccc(F)cc1NC(=O)CSc1ncccn1 do in these assays?
PLC-gamma1 inh: 0; ADAM17 inh: -2; KLK7 zymogen act: -1; ADAM10 inh: -10; PLCb3 inh: -3

What do the screens show for `COC(=O)[C@]12C[C@H](CC(=O)N3CCN(C(=O)C4CC4)CC3)C(=O)N(CCc3ccc(OC)c(OC)c3)C1=C[C@H](C(C)(C)C)O[C@@H]2C`?
PLC-gamma1 inh: 0; ADAM17 inh: -4; KLK7 zymogen act: 0; ADAM10 inh: -7; PLCb3 inh: -1

What do the screens show for `COc1cc(NC(=O)c2cccs2)c(OC)cc1NC(=O)CCC(=O)Nc1ccc2ncccc2c1`?
PLC-gamma1 inh: -3; ADAM17 inh: -8; KLK7 zymogen act: 68*; ADAM10 inh: -22; PLCb3 inh: -7

How did CN1CCN(C(=O)/C=C\c2ccc(Cl)cc2)CC1 do in these assays?
PLC-gamma1 inh: 0; ADAM17 inh: -1; KLK7 zymogen act: 0; ADAM10 inh: 1; PLCb3 inh: 0

Results for Cc1cc(NC(=O)C2CCCC2)n(-c2nc3ccccc3[nH]2)n1 ?
PLC-gamma1 inh: 11*; ADAM17 inh: 6; KLK7 zymogen act: 1; ADAM10 inh: 17; PLCb3 inh: 5
